Results filed as inconclusive are left out. A call without a number means that no potency is given here. Calls of active or inactive are those of the source. Calls come from the whole dose curve; as a rule, active = well fitted curve in the direction sought with a large enough effect; inconclusive = small, poorly fitted or top-dose-only effect, or another doubt; inactive = no such curve, though single readings can be large; an effect the other way counts as inactive or inconclusive.
Tests used:
[1] = Viability qHTS for spleen associated tyrosine kinase inhibitor (SYKi) naive MV4-11 cells (AID 1963823); note: nearly all actives have a fitted effect of over 40% in size; note: potency is the fitted concentration of half-maximal effect
Summary of the method: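 SYKi-naive MV4-11 AML cells, 500 per well, were exposed to library compounds for 72 hr at 37 C, 5% CO2. Viability was then read by CellTiter-Glo luminescence after 10 min at room temperature.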

[2] = Viability qHTS for spleen associated tyrosine kinase inhibitor (SYKi) drug resistant MV4-11 cells (AID 1963824); note: nearly all actives have a fitted effect of over 35% in size; note: potency is the fitted concentration of half-maximal effect
Summary of the method: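 SYK-inhibitor-resistant MV4-11 AML cells were seeded at 500 per well onto compound and cultured 72 hours (37 °C, 5% CO2). CellTiter-Glo was then added, and after 10 min at room temperature, luminescence gave viability.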

[3] = Quantitative highthroughput screen to assess conditional lethalithy of NOMO1 cells grown in RPMI1640 with untreated serum (RPMI+s) (AID 1963876); note: nearly all actives have a fitted effect of over 35% in size
Summary of the method: (§1)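 Each medium arm—HPLM with 10% dialyzed FBS, or RPMI1640 with 5 mM glucose and 10% untreated or dialyzed FBS—was screened against an 11-point, 3-fold compound titration for 48 h at 37 °C, with CellTiter-Glo luminescence as endpoint.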

[4] = Quantitative highthroughput screen to assess conditional lethalithy of NOMO1 cells grown in RPMI1640 with dialyzed fetal bovine serum (RPMI+ds) (AID 1963877); note: series mostly up to about 46 µM; nearly all actives have a fitted effect of over 30% in size
Summary of the method: as §1

[5] = Quantitative highthroughput screen to assess conditional lethalithy of NOMO1 cells grown in Human Plasma-Like Medium with dialyzed fetal bovine serum (HPLM+ds) (AID 1963878); note: nearly all actives have a fitted effect of over 35% in size
Summary of the method: as §1

[6] = Quantitative highthroughput screen to assess conditional lethalithy of P12 Ichikawa cells grown in Human Plasma-Like Medium with dialyzed fetal bovine serum (HPLM+ds) (AID 1963879); conditions: Potency: viability; note: series mostly up to about 46 µM; nearly all actives have a fitted effect of over 35% in size
Summary of the method: as §1

[7] = Quantitative highthroughput screen to assess conditional lethalithy of P12 Ichikawa cells grown in RPMI1640 with dialyzed fetal bovine serum (RPMI+ds) (AID 1963880); conditions: Potency: P12-Ichikawa viability; note: nearly all actives have a fitted effect of over 35% in size
Summary of the method: as §1

[8] = Quantitative highthroughput screen to assess conditional lethalithy of P12 Ichikawa cells grown in RPMI1640 with untreated serum (RPMI+s) (AID 1963881); conditions: Potency: viability
Summary of the method: as §1

[9] = Quantitative highthroughput screen to assess conditional lethalithy of SEM cells grown in Human Plasma-Like Medium with dialyzed fetal bovine serum (HPLM+ds) (AID 1963882)
Summary of the method: as §1

[10] = Quantitative highthroughput screen to assess conditional lethalithy of SEM cells grown in RPMI1640 with unreated serum (RPMI+s) (AID 1963883); note: nearly all actives have a fitted effect of over 35% in size
Summary of the method: as §1

[11] = Quantitative highthroughput screen to assess conditional lethalithy of SEM cells grown in RPMI1640 with dialyzed fetal bovine serum (RPMI+ds) (AID 1963884)
Summary of the method: as §1

CCCOC(c1cc2nccc(C(=O)O)c2[nH]1)c1ccccc1Cl (centres undefined)
Potency [1]: inactive
Potency [2]: inactive

COc1ccc(/C=C/C(=O)O[C@@H]2[C@@H](O)[C@H](C)O[C@@H](O[C@H]3[C@@H]4C=CO[C@@H](O[C@H]5O[C@@H](CO)[C@H](O)[C@@H](O)[C@@H]5O)[C@@H]4[C@@]4(CO)O[C@@H]34)[C@@H]2OC(C)=O)cc1
Potency [1]: inactive
Potency [2]: inactive

N=c1nc2n(cc1F)C1OC(CO)C(O)C1O2 (centres undefined)
Potency [1]: 1.64 µM (active)
Potency [2]: 2.59 µM (active)

C[C@@]12C[C@]3(O)O[C@H](O1)[C@]1(COC(=O)c4ccccc4)[C@H]3C[C@@]12O[C@@H]1O[C@H](CO)[C@@H](O)[C@H](O)[C@H]1O
Potency [1]: inactive
Potency [2]: inactive

NC(=O)C1=C(O)[C@@]2(O)C(=O)C3=C(O)c4c(O)cccc4C[C@H]3C[C@H]2CC1=O
Potency [1]: 3.32 µM (active)
Potency [2]: 2.63 µM (active)

CC(=O)O[C@@H]1CC2C(C)(C)C(=O)C=C[C@]2(C)C2CC[C@@]3(C)[C@H](c4ccoc4)OC(=O)[C@H]4O[C@]43[C@@]21C (some centres undefined)
Potency [1]: 10 µM (active)
Potency [2]: 7.09 µM (active)

CC(C)CN(C[C@@H](O)[C@H](Cc1ccccc1)NC(=O)O[C@@H]1CO[C@H]2OCC[C@H]21)S(=O)(=O)c1ccc(N)cc1
Potency [1]: inactive
Potency [2]: inactive

C[C@@H]1[C@H]2[C@H](O[C@@H]3O[C@H](CO)[C@@H](O)[C@H](O)[C@H]3O)OC=C(C(=O)O)[C@H]2C[C@@H]1OC(=O)/C=C/c1ccc(O)cc1
Potency [1]: inactive
Potency [2]: inactive

CC1(C)CC[C@]2(C(=O)O)CC[C@]3(C)C(=CCC4[C@@]5(C)C[C@@H](O)[C@H](O)C(C)(C)C5CC[C@]43C)[C@@H]2[C@@H]1O (some centres undefined)
Potency [1]: inactive
Potency [2]: inactive

CC(C)=CCC[C@](C)(O[C@@H]1O[C@H](CO[C@@H]2O[C@@H](CO)[C@H](O)[C@H]2O)[C@@H](O)[C@H](O)[C@H]1O)[C@H]1CC[C@]2(C)[C@@H]1[C@H](O)C[C@@H]1[C@@]3(C)CC[C@H](O[C@@H]4O[C@H](CO)[C@@H](O)[C@H](O)[C@H]4O[C@@H]4O[C@H](CO)[C@@H](O)[C@H](O)[C@H]4O)C(C)(C)[C@@H]3CC[C@]12C
Potency [1]: inactive
Potency [2]: inactive

COC(=O)C1=CO[C@@H](O[C@@H]2O[C@H](CO)[C@@H](O)[C@H](O)[C@H]2O)[C@@H]2C(CO)=CC[C@H]12
Potency [1]: inactive
Potency [2]: inactive

CC1=C(C)C(=O)OC(C(C)C2CCC3C4CC=C5CC(OC6OC(COC7OC(CO)C(O)C(O)C7O)C(O)C(O)C6O)CC(O)C5(C)C4CCC23C)C1 (centres undefined)
Potency [1]: inactive
Potency [2]: inactive

CCC[C@@]1(CCc2ccccc2)CC(O)=C([C@H](CC)c2cccc(NS(=O)(=O)c3ccc(C(F)(F)F)cn3)c2)C(=O)O1
Potency [1]: 20.6 µM (active)
Potency [2]: 23.1 µM (active)

CC1C(=O)OCC2=CCN3CCC(OC(=O)C(C)(O)C1(C)O)C23 (centres undefined)
Potency [1]: inactive
Potency [2]: inactive

C=C1C(=O)OC2/C=C(\CO)CC/C=C(\C=O)C(OC)C(OC(=O)C(C)CC)C12 (centres undefined)
Potency [1]: 10 µM (active)
Potency [2]: 2.52 µM (active)

CCNC1(C(N)=O)CCN(c2ncnc3c2nc(-c2ccccc2Cl)n3-c2ccc(Cl)cc2)CC1
Potency [1]: 7.42 µM (active)
Potency [2]: 16.6 µM (active)

CCC(C)C(=O)OC[C@H]1O[C@H](O[C@H]2O[C@H](CO)[C@@H](O)[C@H](O)[C@H]2O)[C@H](O)[C@@H](O)[C@@H]1O (some centres undefined)
Potency [1]: inactive
Potency [2]: inactive

CC(=O)N[C@H](Cc1ccc2ccccc2c1)C(=O)N[C@H](Cc1ccc(Cl)cc1)C(=O)N[C@H](Cc1cccnc1)C(=O)N[C@@H](CO)C(=O)N[C@@H](Cc1ccc(O)cc1)C(=O)N[C@H](CCCNC(N)=O)C(=O)N[C@@H](CC(C)C)C(=O)N[C@@H](CCCN=C(N)N)C(=O)N1CCC[C@H]1C(=O)N[C@H](C)C(N)=O
Potency [1]: inactive
Potency [2]: inactive

COc1ccc(CCc2nc3cc(-c4c(C)noc4C)ccc3n2CC(C)N2CCOCC2)cc1Cl (centres undefined)
Potency [1]: 4.11 µM (active)
Potency [2]: 5.17 µM (active)

C=Cc1ccc(O[C@@H]2O[C@H](CO[C@@H]3O[C@@H](C)[C@H](O)[C@@H](O)[C@H]3O)[C@@H](O)[C@H](O)[C@H]2O)cc1
Potency [1]: inactive
Potency [2]: inactive

COc1cc(N2CCOCC2)ccc1Nc1ncc(F)c(Nc2ccccc2NS(C)(=O)=O)n1
Potency [1]: 1.64 µM (active)
Potency [2]: 2.59 µM (active)

COC1=CC(=O)C[C@@H](C)[C@]12Oc1cc(OC)cc(OC)c1C2=O
Potency [1]: inactive
Potency [2]: inactive

COc1c2ccoc2nc2c(OC)c(O[C@@H]3O[C@@H](C)[C@H](O)[C@@H](O[C@@H]4O[C@H](CO)[C@@H](O)[C@H](O)[C@H]4O)[C@H]3OC(C)=O)ccc12
Potency [1]: inactive
Potency [2]: inactive

O=C(O)C(O[C@@H]1O[C@H](CO[C@@H]2O[C@H](CO)[C@@H](O)[C@H](O)[C@H]2O)[C@@H](O)[C@H](O)[C@H]1O)c1ccccc1 (some centres undefined)
Potency [1]: inactive
Potency [2]: inactive

CCOC(=O)C1=C(O)C(=O)N(Cc2ccccc2)C1
Potency [1]: inactive
Potency [2]: inactive
Potency [3]: inactive
Potency [4]: inactive
Potency [5]: inactive
Potency [6]: inactive
Potency [7]: inactive
Potency [8]: inactive
Potency [9]: inactive
Potency [10]: inactive
Potency [11]: inactive
